# Results taken from PubChem BioAssay AID2553 (Johns Hopkins Ion Channel Center, 2010).
# The campaign covered roughly 310,000 compounds. About 3,300 (1.1%) were called active.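 Rule for the calls: active = B-score under library mean minus 3 SD, initial fluorescence not abnormally high, positive integrated signal ratio; inactive = the rest.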 Only a selection was taken, and actives are over-represented in it overall.
# Target: Short transient receptor potential channel 6 (Mus musculus) (UniProt Q61143)
# Assay: mouse TRPC6 channel inhibitors, primary screen, cell-based, HEK293, membrane potential dye (AID 2553);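 for B-score: B-score derived from integrated fluorescence ratio over the kinetic read; more negative B-score means stronger inhibition of depolarization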
# Details: ACh-evoked depolarization, at 10 µM; active compounds read low
# Sequence of Short transient receptor potential channel 6 (Mus musculus) (Q61143 whole entry, looked up): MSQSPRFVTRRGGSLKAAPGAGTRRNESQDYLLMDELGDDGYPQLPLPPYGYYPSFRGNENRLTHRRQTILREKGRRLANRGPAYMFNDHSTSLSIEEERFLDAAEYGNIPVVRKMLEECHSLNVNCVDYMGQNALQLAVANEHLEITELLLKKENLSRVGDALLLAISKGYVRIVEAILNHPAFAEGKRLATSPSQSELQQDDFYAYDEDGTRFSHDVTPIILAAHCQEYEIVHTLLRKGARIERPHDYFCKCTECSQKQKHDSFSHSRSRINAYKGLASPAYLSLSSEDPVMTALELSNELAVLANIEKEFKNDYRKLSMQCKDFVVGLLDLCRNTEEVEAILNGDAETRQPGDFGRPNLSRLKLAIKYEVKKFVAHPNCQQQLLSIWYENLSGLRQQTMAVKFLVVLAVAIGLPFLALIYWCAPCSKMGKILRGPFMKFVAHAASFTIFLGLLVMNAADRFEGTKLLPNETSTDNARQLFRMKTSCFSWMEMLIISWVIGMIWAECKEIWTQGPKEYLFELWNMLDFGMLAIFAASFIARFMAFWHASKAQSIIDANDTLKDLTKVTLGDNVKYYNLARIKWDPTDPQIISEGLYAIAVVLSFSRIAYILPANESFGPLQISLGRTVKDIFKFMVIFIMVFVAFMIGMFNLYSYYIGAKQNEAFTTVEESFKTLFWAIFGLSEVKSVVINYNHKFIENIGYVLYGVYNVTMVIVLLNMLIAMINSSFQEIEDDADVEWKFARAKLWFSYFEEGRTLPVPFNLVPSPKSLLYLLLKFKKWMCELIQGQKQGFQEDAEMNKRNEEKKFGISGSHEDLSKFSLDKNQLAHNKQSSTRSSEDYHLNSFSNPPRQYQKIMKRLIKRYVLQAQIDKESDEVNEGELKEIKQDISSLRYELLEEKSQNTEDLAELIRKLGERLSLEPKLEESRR
row,SMILES,B-score
1,Cc1c(-c2ccccc2)n[nH]c1C(=O)N=Nc1c(O)[nH]c2ccccc12,inactive
2,CN1CC(c2ccccc2)C2(COc3ccccc3C2=O)C12C(=O)Nc1ccccc12 (stereo not drawn),inactive
3,CCOC(=O)C(CCOc1cccc(CC)c1)C(=O)OCC,inactive
4,CC(C)N1CCC(N2CCN(Cc3cccnc3)CC2CCO)CC1 (stereo not drawn),inactive
5,CCCCOC(=O)CCCc1ccc([N+](=O)[O-])cc1[N+](=O)[O-],inactive
6,CC(C)(C)NCC(O)COc1cccc2[nH]c(=O)[nH]c12 (stereo not drawn),inactive
7,Cc1nc(/N=C(\N)NC(=O)NC2CCCCC2)nc2ccccc12,inactive
8,O=S(=O)(c1cccc(Cn2nnc(-c3ccc(F)cc3)n2)c1)N1CCOCC1,-5.77 (active)
9,Cc1ccc(C(C(=O)NCC2CCCO2)N(C(=O)c2snc(C(N)=O)c2N)c2ccc(C(C)C)cc2)o1 (stereo not drawn),inactive
10,CCC1=NN(C(=O)Cc2ccc([N+](=O)[O-])cc2)C(O)(c2ccc(Br)cc2)C1 (stereo not drawn),inactive
11,N#Cc1cccc(CSc2ncnc(N)n2)c1,inactive
12,CC1CC(C)CN(CCOc2cccc3ccccc23)C1 (stereo not drawn),inactive
13,c1ccc(C2CNCc3c2ccc2ccccc32)cc1 (stereo not drawn),-5 (active)
14,CCc1ccc(OCC(=O)N(Cc2ccccc2)C2CCS(=O)(=O)C2)cc1 (stereo not drawn),-6.07 (active)
15,CCOC(=O)CCc1c(C)c(C#N)c2[nH]c3ccccc3n2c1=O,inactive
16,CC(=O)c1ccc(S(=O)(=O)Nc2ccc(C(=O)NCC(c3ccccc3)N(C)C)cc2)cc1 (stereo not drawn),inactive
17,O=C(CN1C(=O)S/C(=C\c2ccccc2Cl)C1=O)NC1C=CS(=O)(=O)C1 (stereo not drawn),inactive
18,COc1ccccc1OCC(O)CN1CCOCC1 (stereo not drawn),inactive
19,COC(=O)c1ccccc1NC(=O)C1CCN(S(=O)(=O)c2cc(OC)ccc2OC)CC1,-5.1 (active)
20,Cc1cc(=O)cc(C)n1-c1ccc(Cl)c(Cl)c1,inactive
21,COc1ccc(Cl)cc1C(=O)NNC(=S)NC(=O)/C=C/c1ccco1,inactive
22,O=C(Nc1cccc2ccccc12)N1CCN(Cc2ccc3c(c2)OCO3)CC1,inactive

row,SMILES,B-score
1,CC(C)Cc1nc(N2CCOCC2)c(C#N)c2c1CCC2,inactive
2,Cc1ccc(-c2nc(CSCC(=O)NC3CCN(Cc4ccccc4)CC3)c(C)o2)cc1,inactive
3,CCN1CCN(c2c(Cl)cccc2NC(=O)c2ccc(Br)o2)CC1,-12.2 (active)
4,O=C1C2N=NN(CC(=O)N3N=C(c4cccc5ccccc45)CC3c3ccccc3)C2C(=O)N1c1ccccc1 (stereo not drawn),inactive
5,Cn1c(=O)c2c(nc(NCCNC(=O)c3ccco3)n2Cc2ccccc2F)n(C)c1=O,inactive
6,CC(=O)c1ccc(N2CCN(C(=O)c3ccc4nc[nH]c4c3)CC2)cc1,inactive
7,Cc1cccn2c(=O)c3cc(C(=O)NCCN4CCOCC4)c(=N)n(Cc4cccnc4)c3nc12,inactive
8,Cn1nc(C(F)(F)F)c(-c2ccc(F)cc2)c1NC(=O)CSCC(=O)O,inactive
9,Cc1ccc(C(=O)Nc2sc(Cc3ccc4c(c3)OCO4)c(C)c2C(N)=O)cc1,inactive
10,COc1ccc(NC(=O)C2CCN(S(=O)(=O)c3ccc4[nH]c(=O)oc4c3)CC2)c(OC)c1,inactive
11,O=C(CNc1cccc(S(=O)(=O)N2CCCCC2)c1)Nc1ccccc1F,inactive
12,Clc1ccc(-n2nnnc2-c2cnc(-c3ccccn3)nc2-c2cccs2)cc1,-6.02 (active)
13,Cc1ccc(-c2nc(COC(=O)c3c(C)noc3C)cs2)cc1,inactive
14,Cc1ccc(F)cc1NC(=O)N1CCCN(c2ccc(C(F)(F)F)cn2)CC1,inactive
15,COC(=O)c1ccccc1NC(=O)C1CC(=O)N(c2ccc(OC)cc2)C1 (stereo not drawn),inactive
16,Cc1ccn(CC(=O)N2N=C(C(F)F)CC2(O)C(F)F)n1 (stereo not drawn),inactive
17,Cc1ccc(OCCOc2cccc(/C=N/NC(N)=O)c2)cc1,inactive
18,O=C(Nc1ccccc1-c1nc2ccccc2[nH]c1=O)c1cccs1,inactive
19,COc1ccc(CC(=O)N[C@@H](CCSC)c2nc3ccccc3[nH]2)cc1,inactive
20,COc1cccc(NC(=O)Nc2nnc(N3CCCCC3C)s2)c1 (stereo not drawn),inactive
21,COc1ccnc(Oc2ccccc2)n1,inactive
22,CCOC(=O)N1CCN(C(=O)COc2ccc(Cl)cc2C)CC1,inactive

row,SMILES,B-score
1,COc1ccc(C(=O)Nc2nc(-c3ccc(S(=O)(=O)N4CCOCC4)cc3)cs2)cc1,inactive
2,Cc1cc(C)c2nc(-c3ccco3)cc(C(=O)O)c2c1,inactive
3,O=C(O)CCCCCNc1ncnc2ccc(Br)cc12,inactive
4,CCCc1cc(=S)n2c([nH]c3ccccc32)c1C#N,-12.9 (active)
5,COc1ccc(CC(=O)Nc2sc(Cc3ccccc3)c(C)c2C(N)=O)cc1,-7.08 (active)
6,CN(CC(=O)Nc1ccc(N2CCOCC2)cc1)CC(=O)Nc1ccccc1[N+](=O)[O-],inactive
7,CCOC(=O)c1sc2nc(CSCC(=O)OCc3ccc(C(=O)OC)o3)[nH]c(=O)c2c1C,-12.7 (active)
8,COc1cc(NC(=O)C2CC(c3ccccc3O)=NO2)c(OC)cc1Cl (stereo not drawn),inactive
9,N=c1c2c3c(sc2nc2n1CCCCC2)CCCC3,-10.6 (active)
10,CC(=O)c1cc(NC(=O)c2ccccc2)c(=O)oc1/C=C/N(C)C,-5.52 (active)
11,CCN(CCCNC(=O)c1ccc2c(c1)NC(=O)CN2C)c1cccc(C)c1,inactive
12,Cc1c(CCOC(=O)CC23CC4CC(CC(C)(C4)C2)C3)sc[n+]1Cc1ccc([N+](=O)[O-])cc1,-5.88 (active)
13,O=C(CN(C(=O)CCC(=O)Nc1nccs1)c1ccc(F)cc1)NCc1ccc2c(c1)OCO2,inactive
14,Cc1nc(NCCN)c(C#N)c2c1COC(C)(C)C2,inactive
15,CCC(C)(C)NC(=O)C(c1ccc(OC)cc1)N(C(=O)CCC(=O)Nc1cc(C)on1)c1ccc(OC)cc1OC (stereo not drawn),inactive
16,COc1ccc(NC(=O)CSc2nc(SC)ns2)c(OC)c1,inactive
17,COC(=O)[C@@H]1C[C@H]2CC[C@H](O)C[C@H]2N1Cc1ccc(N2CCN(C)CC2)cc1,inactive
18,O=[N+]([O-])c1ccccc1/C=C/CN1CCCC(CO)C1 (stereo not drawn),inactive
19,CCC(=O)N1CCCc2ccccc21,inactive
20,O=C(NCCc1ccccc1)c1ccc2c(c1)N(Cc1ccccc1)CCS2,inactive
21,CC(NC(=O)c1ccc(N2CCNCC2)c([N+](=O)[O-])c1)C12CC3CC(CC(C3)C1)C2 (stereo not drawn),inactive
22,COc1ccc(S(=O)(=O)NCCOc2ccccc2)cc1F,inactive

row,SMILES,B-score
1,Fc1ccccc1Cn1cnc(NC(=S)NCCc2ccccc2)n1,inactive
2,CCC(C)NCCOCCOc1ccc(Br)cc1C (stereo not drawn),-5.27 (active)
3,CN(C)c1cc(N)c2ccccc2n1 (tested in a mixture with another compound),-9.26 (active)
4,CCOc1ccc2nc(N(CCCN(C)C)C(=O)c3ccc(C(=O)c4ccccc4)cc3)sc2c1,inactive
5,O=S(=O)(Nc1nccs1)c1ccc2c(c1)OCCO2,inactive
6,CCOC(=O)c1[nH]ncc1CN1CCCC(C(=O)c2ccc(OC)cc2C)C1 (stereo not drawn),inactive
7,COc1ccc(OC)c(CNC(=O)Cn2nc(C)c3c(C)n(-c4ccc(C)cc4)nc3c2=O)c1,inactive
8,COc1ccc(NC(=S)N2N=CCC2c2ccccc2)cc1 (stereo not drawn),inactive
9,CCN(CC)CCCNC(=O)COc1ccc2oc3c(c2c1)CCCC3,inactive
10,CCN(CC)S(=O)(=O)c1ccc(N2CC(C(=O)NCc3cccnc3)CC2=O)cc1 (stereo not drawn),-6.5 (active)
11,CC(C)(C)Nc1nc(-c2ccccn2)nc2ccccc12,-6.28 (active)
12,CC(C)C(=O)N1CC(=O)Nc2ccc(F)cc2C1c1ccc(F)cc1 (stereo not drawn),inactive
13,Cn1nnnc1SCC(=O)N1CCN(C(c2ccccc2)c2ccccc2)CC1,inactive
14,CN=C1C=C/C(=N/N=c2\ccn(O)cc2C)C=C1C,inactive
15,CCc1ccc(N2CC(C(=O)Nc3ccc(S(=O)(=O)Nc4nccs4)cc3)CC2=O)cc1 (stereo not drawn),inactive
16,O=S(=O)(c1ccc(Cl)s1)N1CCC2(CC1)OCCO2,inactive
17,CNC(=O)c1ccsc1NC(=O)c1ccc(S(=O)(=O)N2CCOCC2)cc1,inactive
18,Cn1c(S(=O)(=O)O)nc2ccccc21,inactive
19,O=C(COC(=O)CC1CC2CCC1C2)NC(=O)NC1CCCC1 (stereo not drawn),inactive
20,N#C/C(=C1/CCCN1)c1ccccn1,inactive
21,COC(=O)c1c(NC(=O)c2ccc(S(=O)(=O)N3CCOCC3)cc2)sc2c1CCN(C(C)C)C2,-5.88 (active)
22,O=C1c2ccccc2C(=O)c2c1cccc2N1CCN(C/C=C/c2ccccc2)CC1,inactive

row,SMILES,B-score
1,O=C(COc1ccccc1)Nc1ccc(F)cc1,inactive
2,CS(=O)(=O)N(CC(O)Cn1c2ccccc2c2ccccc21)c1cccc2ccccc12 (stereo not drawn),inactive
3,CN(C)CCCN(C(=O)c1ccc(S(=O)(=O)N2CCCCCC2)cc1)c1nc2cc3c(cc2s1)OCCO3,inactive
4,O=C(CSc1nnnn1C1CCCC1)N1CCCCC1,inactive
5,COC(=O)c1ccc(CNC(=O)C2CCC(=O)N(Cc3ccccn3)C2)cc1 (stereo not drawn),inactive
6,CN(C)c1ccc(C2N(C)C(=O)c3ccccc3N2C)cc1 (stereo not drawn),-7.38 (active)
7,COc1ccc(CNC(=O)C(=O)NCC2OCCN2C(=O)c2ccc(OC)cc2)cc1 (stereo not drawn),inactive
8,O=C(CN1CCCCCC1)N1c2ccccc2Sc2ccc(C(F)(F)F)cc21,-5.15 (active)
9,COc1ccccc1/C=C/CN1CCC(CO)(Cc2ccccc2)CC1,inactive
10,O=S1(=O)CCOC[C@H](CC2CCCCC2)N1Cc1ccc(F)cc1,inactive
11,CN(C)c1ccc(C2Nc3ccccc3C(=O)N2NS(=O)(=O)c2ccccc2)cc1 (stereo not drawn),inactive
12,COc1ccc(Br)cc1/C=N/Nc1ccc(Cl)c(C(=O)O)c1,inactive
13,Cc1ccc(NC2CCCN(C(=O)CCC3(C)CC3)C2)cc1C (stereo not drawn),-5.8 (active)
14,COc1ccc(NC(=O)CN(C)C(=O)c2ccc(COc3ccccc3)o2)cc1,inactive
15,Clc1cc(NC2CCCCC2)ncn1,inactive
16,Cc1ccc(S(=O)(=O)C2(S(=O)(=O)c3ccc(C)cc3)CCCC2)cc1,inactive
17,Cc1nc(-c2ccc(F)cc2)c(CC(=O)Nc2cccc(S(=O)(=O)N3CCOCC3)c2)s1,inactive
18,Cc1cc2c(cc1S(=O)(=O)CCC(=O)NCc1ccccc1)OCC(=O)N2,inactive
19,CCOC(=O)N1CCN(C(=O)c2ccc3c(c2)N(Cc2ccc(C)cc2)CCS3)CC1,-7.3 (active)
20,CCCCNC(=O)C1CCC(CNS(=O)(=O)c2ccc(NC(C)=O)cc2)CC1 (stereo not drawn),inactive
